Molecules are shown by their SMILES. Unmarked numbers belong to inactive results. Inconclusive results are not listed. Active and inactive are the calls of the source. Unless noted, the call rests on the fitted dose curve; in most records, active means well fitted curve in either direction with a large enough effect (not every such curve was filed as active); inconclusive means small, poorly fitted or top-dose-only effect, or another doubt; inactive means flat fitted curve, though single readings scatter.

Assay [1] concerns the target Lysosomal acid glucosylceramidase (Homo sapiens) (UniProt P04062). Description: Glucocerebrosidase-p2 (AID 348; in the data active means potency below about 10 µM; further: potency means the concentration at half of the fitted maximal effect). The following applies: purified GBA, blue fluorogenic substrate, 40 min. In a few lines: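 Compounds titrated from 0.6 nM upwards against 0.2 nM enzyme in pH 5.9 citric acid/KH2PO4, taurocholate, tween-20; blue fluorogenic substrate 80 uM, 40 min room temperature, stopped and read Ex 365/Em 440 for AC50.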

Assay [2] is described as follows: AP1 Signaling Pathway (AID 357).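 Further: ME-180 reporter cells stimulated with EGF at its EC50 level; on the % scale 0 is the no-effect control and ±100 the full control effect.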 As to conditions: ME-180 AP-1-bla reporter, EGF-induced, beta-lactamase ratio, 5 h; at 7.69 µM (top of the series) unless noted. The procedure, abridged:
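Read-out was the 460nm/530nm emission ratio (excitation 405nm) after CCF4 loading for 2.5 hours at room temperature. Cells carried an AP-1-driven beta-lactamase reporter, were stimulated with EC50 EGF plus compound for 5 hours, and AC50 values came from titrations.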

Assay [3] addresses Cytochrome P450 1A2 (Homo sapiens) (UniProt P05177). The assay is described as follows: p450-cyp1a2 (AID 410; calls by dose curve; further: potency means the concentration at half of the fitted maximal effect;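 on activity change, negative = inhibition: -100% = full effect of reference inhibitor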). As to conditions: recombinant CYP1A2, luciferin-ME demethylation, luminescence; series mostly up to 11.4 µM. The procedure, abridged: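 20nM CYP1A2 with 100uM Luciferin-ME (at Km) in 100mM KPO4; compound preincubated 10 min, NADPH regeneration added, 60 min at room temperature. Luciferin quantified by luminescence after detection reagent; normalized to 57 uM furafylline.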

The nature of assay [4]: NFAT Signaling Pathway (AID 444).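 Further: carbachol stimulus at about its EC50 of 1 µM final; on the % scale 0 is the no-effect control and ±100 the full control effect.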 The following applies: Jurkat NFAT-bla M1, carbachol, beta-lactamase ratio, 5 h; at 7.69 µM (top of the series) unless noted. The procedure, abridged: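 Jurkat cells with NFAT-driven β-lactamase reporter and co-expressed M1 receptor, stimulated with carbachol (final 1 uM, ~EC50), compound titration, 5 h at 37 °C. CCF4 loaded 1 h at RT; 460/530 nm ratio gave %activity and AC50.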

A short description of assay [5]: Stat Signaling Pathway (AID 446).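 Further: ME-180 cervical cancer cells given 40 pM IL-6 alongside compound; SIE-controlled beta-lactamase reporter measured as 460/530 nm FRET emission ratio; on the % scale 0 is the no-effect control and ±100 the full control effect.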 As to conditions: ME-180 SIE beta-lactamase reporter, IL-6 stimulated, 5 h; at 7.69 µM (top of the series) unless noted. In a few lines: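 ME-180 cells carrying a SIE-driven beta-lactamase reporter are stimulated with 40 pM IL-6 for 5 h at 37C in the presence of compound. The 460/530 nm FRET substrate ratio is read after 2.5 h at RT. Data are normalised to 300 pM IL-6 and to 125 nM JAK inhibitor controls.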

The target of assay [6] is Glucocorticoid receptor (Homo sapiens) (UniProt P04150). The assay is described as follows: GR-GFP Redistribution (AID 450;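 active means compounds whose dose series gives a full or clear partial fitted curve of increased nuclear translocation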; further: potency means the concentration at half of the fitted maximal effect). As to conditions: U2OS GR-GFP nuclear translocation, laser cytometry, 2 h.
Chain of Glucocorticoid receptor (Homo sapiens) (P04150 whole entry, looked up): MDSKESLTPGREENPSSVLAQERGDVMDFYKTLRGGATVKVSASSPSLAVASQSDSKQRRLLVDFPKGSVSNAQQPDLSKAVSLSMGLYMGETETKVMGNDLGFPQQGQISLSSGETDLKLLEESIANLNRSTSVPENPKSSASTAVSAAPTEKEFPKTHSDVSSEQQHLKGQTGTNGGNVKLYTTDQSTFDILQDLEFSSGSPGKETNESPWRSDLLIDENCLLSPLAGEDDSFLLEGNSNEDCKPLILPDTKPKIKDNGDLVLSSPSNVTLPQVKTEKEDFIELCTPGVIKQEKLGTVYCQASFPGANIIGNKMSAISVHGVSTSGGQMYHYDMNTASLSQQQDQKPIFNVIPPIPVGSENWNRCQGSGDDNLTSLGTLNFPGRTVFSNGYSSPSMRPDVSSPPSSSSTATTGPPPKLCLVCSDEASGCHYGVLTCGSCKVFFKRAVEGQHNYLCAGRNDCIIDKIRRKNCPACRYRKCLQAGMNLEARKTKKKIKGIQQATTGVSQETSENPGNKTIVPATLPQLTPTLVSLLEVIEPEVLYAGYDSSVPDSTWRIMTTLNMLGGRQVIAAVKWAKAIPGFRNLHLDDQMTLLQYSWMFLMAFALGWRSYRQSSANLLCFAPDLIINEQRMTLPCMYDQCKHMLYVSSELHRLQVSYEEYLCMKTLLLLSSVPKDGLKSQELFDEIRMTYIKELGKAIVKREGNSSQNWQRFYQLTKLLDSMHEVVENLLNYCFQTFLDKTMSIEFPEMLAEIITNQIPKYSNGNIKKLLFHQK
The target is the same in assay [7]. Description: GR-EFC Redistribution (AID 451; calls by dose curve; further: potency means the concentration at half of the fitted maximal effect). As to conditions: CHO-K1 GR-EFC translocation, beta-gal luminescence, 2 h. The procedure, abridged:
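CHO-K1 cells expressing nuclear EA and GR-ED fragments of b-gal; compounds titrated up to 46 uM final, 2 h at 37 C. GR nuclear translocation read as complemented b-gal luminescence after 1 h RT detection.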

Assay [8] addresses Mitogen-activated protein kinase 10 (Mus musculus) (UniProt Q61831). Description: JNK3 AlphaScreen Assay (AID 530).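 Further: kinase came from lysate of stimulated human HepG2 cells; signal reports phosphorylation of biotinylated GST-cJun 1-79 at Ser73 with 10 µM ATP; on the % scale 0 is the no-effect control and ±100 the full control effect.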 The following applies: JNK3 lysate, c-Jun phosphorylation; series mostly up to 11.4 µM. The procedure, abridged:
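Pre-activated (IL-1β/TNFα) JNK3 in HepG2 lysates phosphorylates biotin-GST-cJun(1-79), 10 uM ATP; anti-phospho-cJun(Ser73) AlphaScreen read at room temperature, pH 7.6 Tris buffer. Compounds pre-incubated 15 min as titrations.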

Assay [9] has as its target 3',5'-cyclic-AMP phosphodiesterase 4B (Homo sapiens) (UniProt Q07343). Description: qHTS Assay for Inhibitors of PDE-IV (AID 607; active means well fitted activation curve with a large enough effect in the main read-out, with a control signal flat, not every such curve was filed as active; further: % of control where 0% means no effect). The following applies: HEK293 ACTOne CNG channel cells, membrane potential fluorescence; series mostly up to 22.9 µM. In a few lines:
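HEK293 ACTOne cells with CNG channel (1000/well), endogenous PDE4; membrane potential dye, compounds up to 22.9 uM final. Fluorescence Ex 535/Em 590; RO 20-1724 (100 uM final) as reference.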

Chain of Cytochrome P450 1A2 (Homo sapiens) (P05177 whole entry, looked up): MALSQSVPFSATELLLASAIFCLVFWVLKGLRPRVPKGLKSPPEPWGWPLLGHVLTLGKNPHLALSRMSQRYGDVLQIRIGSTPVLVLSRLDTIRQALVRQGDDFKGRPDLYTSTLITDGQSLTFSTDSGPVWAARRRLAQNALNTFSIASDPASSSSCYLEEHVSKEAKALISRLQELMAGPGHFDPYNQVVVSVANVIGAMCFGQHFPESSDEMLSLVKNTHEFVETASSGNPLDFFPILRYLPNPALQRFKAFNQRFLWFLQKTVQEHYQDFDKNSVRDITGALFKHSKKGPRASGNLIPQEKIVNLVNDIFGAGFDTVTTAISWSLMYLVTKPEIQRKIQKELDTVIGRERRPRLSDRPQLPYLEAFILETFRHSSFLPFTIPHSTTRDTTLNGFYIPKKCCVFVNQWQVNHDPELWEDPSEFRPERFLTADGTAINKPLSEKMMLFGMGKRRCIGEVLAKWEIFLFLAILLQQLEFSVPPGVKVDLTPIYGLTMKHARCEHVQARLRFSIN
Chain of Lysosomal acid glucosylceramidase (Homo sapiens) (P04062 whole entry, looked up): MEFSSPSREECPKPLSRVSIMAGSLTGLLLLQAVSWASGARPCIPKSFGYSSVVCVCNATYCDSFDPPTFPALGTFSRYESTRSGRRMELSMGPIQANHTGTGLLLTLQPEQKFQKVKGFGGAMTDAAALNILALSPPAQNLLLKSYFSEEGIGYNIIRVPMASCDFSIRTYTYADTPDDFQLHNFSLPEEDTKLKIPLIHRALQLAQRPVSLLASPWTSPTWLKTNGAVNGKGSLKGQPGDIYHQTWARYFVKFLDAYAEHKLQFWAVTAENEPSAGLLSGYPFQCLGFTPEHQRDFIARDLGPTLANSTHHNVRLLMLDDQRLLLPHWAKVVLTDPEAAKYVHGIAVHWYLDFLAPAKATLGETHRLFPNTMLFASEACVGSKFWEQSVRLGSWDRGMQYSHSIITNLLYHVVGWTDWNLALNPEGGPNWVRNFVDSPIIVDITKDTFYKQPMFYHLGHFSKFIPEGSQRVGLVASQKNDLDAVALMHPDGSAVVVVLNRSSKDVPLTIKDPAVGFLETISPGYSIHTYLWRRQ
Chain of 3',5'-cyclic-AMP phosphodiesterase 4B (Homo sapiens) (Q07343 whole entry, looked up): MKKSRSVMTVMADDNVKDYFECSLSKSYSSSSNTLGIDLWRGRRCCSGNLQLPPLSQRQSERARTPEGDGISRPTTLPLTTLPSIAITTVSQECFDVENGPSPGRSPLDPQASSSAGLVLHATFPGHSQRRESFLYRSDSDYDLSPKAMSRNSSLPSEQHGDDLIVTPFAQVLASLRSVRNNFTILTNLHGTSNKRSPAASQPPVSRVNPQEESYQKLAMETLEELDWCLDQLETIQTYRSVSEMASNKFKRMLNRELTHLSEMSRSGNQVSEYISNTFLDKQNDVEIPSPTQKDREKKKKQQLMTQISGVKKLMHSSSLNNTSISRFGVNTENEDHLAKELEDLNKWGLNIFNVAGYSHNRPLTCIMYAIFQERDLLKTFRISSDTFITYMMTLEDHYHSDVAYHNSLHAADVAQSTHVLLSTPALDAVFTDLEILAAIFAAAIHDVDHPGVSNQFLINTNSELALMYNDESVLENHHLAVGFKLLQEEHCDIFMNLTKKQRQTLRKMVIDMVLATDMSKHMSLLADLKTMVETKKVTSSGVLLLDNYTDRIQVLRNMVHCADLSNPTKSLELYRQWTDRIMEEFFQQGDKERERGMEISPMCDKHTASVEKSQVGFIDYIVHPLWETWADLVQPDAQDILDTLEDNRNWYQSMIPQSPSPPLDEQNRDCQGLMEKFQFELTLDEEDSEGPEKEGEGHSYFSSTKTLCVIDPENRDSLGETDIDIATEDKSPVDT

Take `O=[N+]([O-])c1ccc(Cl)c(CNc2ncnc3c2ncn3[C@@H]2CCCCO2)c1`: the Potency in [1] was greater than 11.4 µM; in assay [3], 5.01 µM (active); in assay [6], greater than 46 µM; in assay [7] it was greater than 9.22 µM. Further, the activity change, negative = inhibition was -3.17% in assay [2] and 6.3% in assay [4]. Further, the activity, negative = inhibition in assay [5] is 1.26%. Moreover, the Potency result in assay [8] and in [9] was “inactive” each time.
Regarding `Nc1nc(=O)c2[nH]cnc2n1O`, the Potency in assay [1] was greater than 11.4 µM; in assay [6] it was greater than 46 µM; in [7] it was greater than 9.22 µM. Besides, the activity change, negative = inhibition in assay [2] was 10.1%; in [4] it was -5.74%. For the same compound, the Potency result in assay [3], in assay [8] and in assay [9] was “inactive” in each case. The activity, negative = inhibition in assay [5] is 7.15%.
As to `COc1ccc(C[N+](C)(C)N)cc1OC`, the Potency in [1] was greater than 11.4 µM; in [6] it was greater than 46 µM; in assay [7] it was greater than 9.22 µM. Further, the figures for the activity change, negative = inhibition in [2] and in [4] were 0.59% and -4.71%, respectively. Further, the Potency entry in assay [3], in assay [8] and in assay [9] was “inactive” throughout. For the same compound, the activity, negative = inhibition in assay [5] was 7.15%.
Turning to `COc1cc(C)cc(OC)c1/C=C\C(=O)O`, the figures for the Potency in [1], in assay [6] and in assay [7] were greater than 11.4 µM, greater than 46 µM and greater than 9.22 µM, respectively. The values for the activity change, negative = inhibition in assay [2] and in assay [4] were 12.4% and 8.76%, respectively. In addition, the Potency entry in [3], in [8] and in assay [9] was “inactive” each time. For the same compound, in [5], the activity, negative = inhibition is 7.32%.
`O[C@]1(c2ccccc2)c2ccccc2NC2=NCCN21`: the Potency was greater than 11.4 µM in [1], greater than 46 µM in assay [6] and greater than 9.22 µM in assay [7]. Besides, the activity change, negative = inhibition in assay [2] is 12.3%; in assay [4], -13.7%. The Potency result in assay [3], in assay [8] and in [9] was “inactive” each time. Besides, in assay [5], the activity, negative = inhibition is 4.27%.
`COc1ccc2c3c([nH]c2c1)[C@H]1C[C@@H]2[C@@H](C[C@@H](O)[C@H](OC)[C@H]2C(=O)O)CN1CC3`: the Potency is greater than 11.4 µM in assay [1], greater than 46 µM in [6] and greater than 9.22 µM in assay [7]. Further, the activity change, negative = inhibition in assay [2] was -5.49%; in assay [4], 0.887%. For the same compound, the Potency result in assay [3], in assay [8] and in assay [9] was “inactive” in each case. In addition, in assay [5], the activity, negative = inhibition is -7.32%.
Regarding `CC(=O)[C@]1(O)CC[C@@H]2[C@H]3C[C@@H](C)C4=CC(=O)CC[C@@]4(C)[C@H]3[C@@H](O)C[C@]21C`, the values for the Potency in [1], in assay [6] and in [7] were greater than 11.4 µM, < 2.95e-05 µM (active) and 0.0236 µM (active), respectively. Besides, the activity change, negative = inhibition is -0.0488% in assay [2], -2% [at 2.29 µM] in assay [3] and 16.8% in assay [4]. For the same compound, the activity, negative = inhibition in [5] is -9.62%. Further, the Potency entry in assay [8] and in assay [9] was “inactive” in each case.
For `Cc1ncc(CN=Cc2ccc(Cl)cc2)c(N)n1`, the Potency was greater than 11.4 µM in assay [1], 5.01 µM (active) in assay [3], greater than 46 µM in assay [6] and greater than 9.22 µM in assay [7]. The activity change, negative = inhibition in assay [2] was -0.312%; in assay [4], 23.1%. For the same compound, in assay [5], the activity, negative = inhibition is 3.08%. For the same compound, the Potency entry in [8] and in [9] was “inactive” in each case.
Regarding `Cc1cc(N=Cc2c(CO)cnc(C)c2O)c(N=Cc2c(CO)cnc(C)c2O)cc1C.[Zn]`, the Potency in [1] is greater than 11.4 µM; in assay [6], greater than 46 µM; in assay [7] it was greater than 9.22 µM. Further, the results for the activity change, negative = inhibition in assay [2], in [3] and in assay [4] were -2.68%, -10.4% [at 2.29 µM] and 14.7%, respectively. For the same compound, the activity, negative = inhibition in assay [5] is 7.49%. Besides, the Potency result in assay [8] and in assay [9] was “inactive” in each case.
Take `O=C(O)CCC(=O)c1ccc(Cl)cc1`: the results for the Potency in assay [1], in assay [6] and in assay [7] were greater than 11.4 µM, greater than 46 µM and greater than 9.22 µM, respectively. Also, the activity change, negative = inhibition in [2] was 11.6%; in assay [4], -7.55%. Besides, the Potency result in assay [3], in [8] and in assay [9] was “inactive” in each case. Besides, the activity, negative = inhibition in assay [5] is 17.9%.
Consider `Cn1c(=O)c2[nH]c([C@@H]3CC(=O)C[C@H](c4nc5c([nH]4)c(=O)n(C)c(=O)n5C)N3)nc2n(C)c1=O`, for which the Potency was greater than 11.4 µM in assay [1], greater than 46 µM in assay [6] and greater than 9.22 µM in assay [7]. Moreover, the activity change, negative = inhibition is 3.07% in assay [2], -18.2% [at 2.29 µM] in [3] and 19% in [4]. Further, in assay [5], the activity, negative = inhibition is 6.09%. For the same compound, the Potency entry in assay [8] and in [9] was “inactive” throughout.
For the compound `CC1=NN(c2ccccc2)C(=O)[C@@H]1N=Nc1ccc(S(N)(=O)=O)cc1`, the Potency in assay [1] is greater than 11.4 µM; in assay [3] it was 1.26 µM (active); in [6], greater than 46 µM; in assay [7], greater than 9.22 µM. The activity change, negative = inhibition in [2] is 6.08%; in assay [4], 9.48%. Also, the activity, negative = inhibition in assay [5] is -4.22%. For the same compound, the Potency result in assay [8] and in assay [9] was “inactive” throughout.
For `CC(C)(C)CNCCO`, the Potency was greater than 11.4 µM in assay [1], greater than 46 µM in assay [6] and greater than 9.22 µM in assay [7]. The activity change, negative = inhibition in [2] was -7.33%; in assay [3], 6.2% [at 2.29 µM]; in assay [4], 4.1%. In addition, in assay [5], the activity, negative = inhibition is 7.24%. Besides, the Potency entry in assay [8] and in assay [9] was “inactive” throughout.
As for `C=CCSc1nc2ccccc2c(=O)n1Cc1ccco1`, the Potency in [1] was greater than 11.4 µM; in assay [3], 0.0251 µM (active); in [6], greater than 46 µM; in assay [7], greater than 9.22 µM. The activity change, negative = inhibition in assay [2] is -0.523%; in [4] it was 2.6%. For the same compound, the activity, negative = inhibition in [5] was -8.01%. Moreover, the Potency result in assay [8] and in assay [9] was “inactive” each time.
